In PubChem BioAssay (NCI):
About 83,000 compounds went through this panel and 20% of them were active in at least one assay; those are over-represented in the sample as a whole.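 Negative percent growth values reflect cell death: -40 means 40% of the cells present at the start died, and -100 means all died.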 A number with no mark means an inactive call. The source made the active and inactive calls. The calls were made as follows: active = growth percent below 10; inactive = the rest.

Key:
Assay in all cases: NCI-60 one-dose screen, 48 h (100 = growth as untreated, 0 = no growth, -100 = all killed)
Conditions in all cases: 10 µM unless noted
NCI-H23 lung = tested on: NCI-H23 lung
NCI-H226 lung = tested on: NCI-H226 lung
NCI-H322M lung = tested on: NCI-H322M lung
HOP-62 NSCLC = tested on: HOP-62 NSCLC
NCI-H460 lung = tested on: NCI-H460 lung
HOP-92 NSCLC = tested on: HOP-92 NSCLC
NCI-H522 lung = tested on: NCI-H522 lung
A549/ATCC NSCLC = tested on: A549/ATCC NSCLC
786-0 renal = tested on: 786-0 renal
COLO 205 colon = tested on: COLO 205 colon

SMILES	growth (NCI-H23 lung)	growth (NCI-H226 lung)	growth (NCI-H322M lung)	growth (HOP-62 NSCLC)	growth (NCI-H460 lung)	growth (HOP-92 NSCLC)	growth (NCI-H522 lung)	growth (A549/ATCC NSCLC)	growth (786-0 renal)	growth (COLO 205 colon)
O=C(O)c1cn(C2CC2)c2cc(N3CCN(Cc4nc5c(cnn5-c5ccc([N+](=O)[O-])cc5)c(=O)[nH]4)CC3)c(F)cc2c1=O	101%	94.8%	99.1%	103%	105%	112%	95%	102%	98.9%	112%
COc1ccc(-c2nc(Nc3cc(C)[nH]n3)c3ccccc3n2)cc1	60.2%	41.2%	78.1%	43.2%	28.5%	3.24% (active)	8.31% (active)	23.9%	50%	3.04% (active)
CNCCCn1c2c(c3ccc([N+](=O)[O-])cc3c1=O)C(=O)c1cc(OC)cnc1-2	-55.4% (active)	-81.5% (active)	-5.51% (active)	-33.4% (active)	-70.4% (active)	-7.43% (active)	-29% (active)	-82% (active)	-78.5% (active)	-13.2% (active)
O=C(COCc1c(-c2ccccc2)no[n+]1[O-])Nc1ccc(C(=O)/C=C/c2ccc3c(c2)OCO3)cc1	101%	96.6%	113%	108%	112%	73.2%	140%	85.4%	113%	120%
COc1cnc2c(c1)C(=O)c1c-2n(CCCN2CCN(C)CC2)c(=O)c2cc([N+](=O)[O-])ccc12	-46.4% (active)	79.3%	-56.9% (active)	-61.3% (active)	-74.5% (active)	-57.7% (active)	-37.6% (active)	-78.9% (active)	-87.1% (active)	-5.87% (active)
NC1=CC(=O)C(=O)c2ccccc21	72.7%	98.1%	102%	98.2%	106%	106%	80.6%	112%	92.8%	117%
Oc1ccccc1/C=N/Nc1ccc2ccccc2n1	45%	83%	31.2%	57.3%	27.2%	70.9%	-9.13% (active)	44%	65.3%	31.2%
COc1ccc(/C=C2\N=C3Sc4cc(Cl)ccc4C(=O)N3C2=O)cc1	96%	83%	95.8%	103%	104%	82.6%	87.5%	96.4%	101%	105%
CCN(C(=O)CN1CCN(c2cc3c(cc2F)c(=O)c(C(=O)O)cn3C2CC2)CC1)c1nc(-c2ccc(OC)cc2)cs1	66%	85.8%	38.8%	80.9%	-2.51% (active)	40%	49%	11.4%	102%	63.7%
CC(=O)C1=C(O)C=C2Oc3c(C(=O)/C=C/c4cc(Cl)cc(Cl)c4)c(O)c(C)c(O)c3[C@]2(C)C1=O	-42% (active)	-41.1% (active)	-28.9% (active)	-42.5% (active)	-5.02% (active)	-22% (active)	-52.2% (active)	-27.1% (active)	-34.9% (active)	-70.3% (active)
O=C(O)C(O)C(O)C(=O)O.[NH-]C1CCCCC1[NH-].[Pt+2] (stereo not given)	107%	102%	117%	98.8%	103%	100%	93.5%	111%	99.9%	106%
O=c1c(/C=C/c2ccco2)nnc(SCCN2CCOCC2)n1/N=C/c1ccc([N+](=O)[O-])cc1	91%	85.5%	113%	101%	103%	90.5%	86.5%	99.4%	95.2%	112%
COc1cc(NCCCCN=C(N)NC(N)=NC(C)C)c2ncccc2c1	-31.5% (active)	94.3%	33.6%	75.3%	74.4%	33.7%	-6.15% (active)	98.9%	106%	-18.5% (active)
O=C1/C(=C/c2ccc(Cl)c(Cl)c2)CN(C(=O)CCN2CCC(=NO)CC2)C/C1=C\c1ccc(Cl)c(Cl)c1	-73.4% (active)	-40.6% (active)	-78.7% (active)	-88.2% (active)	-66% (active)	-53.2% (active)	-90.4% (active)	-34.6% (active)	-79.6% (active)	-84.6% (active)
